Bioassay records from PubChem BioAssay.
PrP 5UTR inh: inhibition of PrP 5' UTR reporter expression. cell-based PrP 5' UTR mRNA reporter, plate reader. inhibition, % (test concentration not listed). 340,000 tested, 0.35% active. AID 488862, 2010; in the data active means inhibition above about 52%
Sa RN4220 lethal: growth inhibition of S. aureus RN4220, primary screen, OD600; 16 h; inhibition, % (concentration not given with the values); 330,000 tested, 0.33% active; AID 1259311, 2017; in the data active means inhibition above about 85%
TcdB GH inh: TcdB glycohydrolase inhibitors, primary screen, biochemical, single point, plate reader; Toxin B (Clostridioides difficile), P18177; TcdB glycohydrolase enzymatic assay; inhibition, % at 9.99 µM; 350,000 tested, 0.24% active; in the data active means inhibition above about 10%
PfHsp40 rescue: rescue of yeast from PfHsp40 toxicity, primary screen, S. cerevisiae, ATP luminescence; AID 504582, 2011; 340,000 tested, 0.68% active; S. cerevisiae expressing PfHsp40, growth rescue; growth rescue, % at 12.5 µM; in the data active means growth rescue above about 28%, passing the limit was not always enough;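 further: yeast W303a lacking pdr1 and pdr3 grown in galactose medium; growth measured after three days at 30 °C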
Sa ugtP lethal: growth inhibition of ugtP-null S. aureus, primary screen, RN4220 ugtP deletion, OD600; growth inhibition, % (concentration not given with the values); 330,000 tested, 0.54% active; 16 h; in the data active means growth inhibition above about 68%
Hits are given with their value. The list is not random: actives were taken first. Their share in the collection is about 1.2%.

For C[C@@H]1CN([C@H](C)CO)C(=O)c2cc(NS(=O)(=O)c3cn(C)cn3)ccc2O[C@@H](C)CCCCO[C@@H]1CN(C)S(C)(=O)=O the results were TcdB GH inh inactive.
For Nc1ccc2c(c1)Cc1cc([N+](=O)[O-])ccc1-2 the results were PrP 5UTR inh inactive, TcdB GH inh inactive and PfHsp40 rescue inactive.
COc1ccc(NS(=O)(=O)c2ccc(N3CCOCC3)c(NC(=O)c3ccc(F)cc3)c2)cc1 was read as PrP 5UTR inh inactive, Sa RN4220 lethal inactive, TcdB GH inh inactive, PfHsp40 rescue inactive and Sa ugtP lethal inactive.
`CC(=O)c1ccc(OC(=O)C2c3ccccc3Oc3ccccc32)cc1` gave PrP 5UTR inh inactive, Sa RN4220 lethal inactive, PfHsp40 rescue inactive and Sa ugtP lethal inactive.
Screening CCc1cc(C(=O)Nc2nc(-c3ccccn3)cs2)sc1C returned PrP 5UTR inh inactive, Sa RN4220 lethal inactive, TcdB GH inh inactive, PfHsp40 rescue 365 and Sa ugtP lethal inactive.
O=[N+]([O-])c1ccc(NC(=S)NCCc2ccccc2)cc1 was read as PrP 5UTR inh inactive, Sa RN4220 lethal inactive, TcdB GH inh inactive, PfHsp40 rescue inactive and Sa ugtP lethal inactive.
Screening O=C(NCc1ccccn1)C(=O)NCC1OCCN1S(=O)(=O)c1ccc(Br)cc1 (stereo not drawn) returned PrP 5UTR inh inactive, Sa RN4220 lethal inactive, TcdB GH inh inactive, PfHsp40 rescue inactive and Sa ugtP lethal inactive.
Screening O=C(NN=Cc1ccc(F)cc1)c1csnn1 returned Sa RN4220 lethal inactive and Sa ugtP lethal inactive.
`CN1CCN(c2ccc([N+](=O)[O-])cc2C(=O)N2CCOCC2)CC1` gave PrP 5UTR inh inactive, Sa RN4220 lethal inactive, PfHsp40 rescue inactive and Sa ugtP lethal inactive.
`Cc1cc(C)c2nc(NC(=O)c3ccc([N+](=O)[O-])o3)sc2c1` gave PrP 5UTR inh inactive, Sa RN4220 lethal inactive, TcdB GH inh inactive, PfHsp40 rescue inactive and Sa ugtP lethal 99.
Screening CN(C)n1cccc1/C=C(\C#N)S(=O)(=O)c1ccc(Cl)cc1 returned PrP 5UTR inh inactive, Sa RN4220 lethal inactive, TcdB GH inh inactive, PfHsp40 rescue 48.9 and Sa ugtP lethal inactive.
For CN1CCN(C(=O)[C@@H]2[C@@H](CO)[C@@H]3Cn4c(cccc4=O)[C@H]2N3Cc2ccncc2)CC1 the results were TcdB GH inh inactive.
Screening O=C(C[C@H]1C[C@@H]2c3cc(NC(=O)c4ccc5c(c4)OCO5)ccc3O[C@@H]2[C@H](CO)O1)NCc1cccc(F)c1 returned TcdB GH inh inactive.
`O=C(NC[C@@H]1CC[C@@H]2[C@@H](CN2S(=O)(=O)c2ccccc2[N+](=O)[O-])O1)Nc1ccccc1` gave TcdB GH inh inactive.
Screening O=C1c2cccc3c(N4CCOCC4)c([N+](=O)[O-])cc(c23)C(=O)N1c1cccc2ccccc12 returned PrP 5UTR inh inactive, Sa RN4220 lethal 95, TcdB GH inh inactive, PfHsp40 rescue inactive and Sa ugtP lethal 97.
For CCN(CC)C(=N)C(C#N)=NNc1ccccc1 the results were Sa RN4220 lethal inactive and Sa ugtP lethal inactive.
`Cc1cc(=O)[nH]c(N=C(N)Nc2cccc3ccccc23)n1` gave Sa RN4220 lethal inactive and Sa ugtP lethal inactive.
For CCOc1ccc(C(NC(=O)CC)c2c(O)ccc3ccccc23)cc1 (stereo not drawn) the results were PrP 5UTR inh inactive, Sa RN4220 lethal inactive, TcdB GH inh inactive, PfHsp40 rescue inactive and Sa ugtP lethal inactive.
`Cc1cc(Br)c2c(c1)/C(=C/C(=O)c1cccs1)C(=O)N2` gave PrP 5UTR inh inactive, Sa RN4220 lethal inactive, TcdB GH inh inactive and Sa ugtP lethal inactive.
Screening Cc1ccccc1COC(=O)c1cc([N+](=O)[O-])ccc1N1CCOCC1 returned PrP 5UTR inh inactive, Sa RN4220 lethal inactive, TcdB GH inh inactive, PfHsp40 rescue inactive and Sa ugtP lethal inactive.
`CC(C(=O)OCC(=O)c1c(N)n(C)c(=O)n(C)c1=O)N1C(=O)c2ccccc2C1=O` (stereo not drawn) gave PrP 5UTR inh inactive, Sa RN4220 lethal inactive, TcdB GH inh 14.2, PfHsp40 rescue inactive and Sa ugtP lethal inactive.
`O=C(NC1=NCCS1)c1csc2ccccc12` gave PrP 5UTR inh inactive, Sa RN4220 lethal inactive, PfHsp40 rescue 49.5 and Sa ugtP lethal inactive.
Cc1ccccc1C(=O)NC(=S)Nc1ccc(Oc2ccc(Cl)cc2)cc1 was read as PrP 5UTR inh inactive, Sa RN4220 lethal inactive, PfHsp40 rescue inactive and Sa ugtP lethal 86.
Screening CCn1c(CNc2ccc(Cl)cc2)nnc1SCc1ccc(C)cc1 returned PrP 5UTR inh inactive, Sa RN4220 lethal inactive, PfHsp40 rescue inconclusive and Sa ugtP lethal inactive.
For COC(=O)C1NC(C(NC(=O)COc2ccccc2)C(=O)Nc2ccc(OC)cc2)SC1(C)C (stereo not drawn) the results were Sa RN4220 lethal inactive and Sa ugtP lethal inactive.
`O=C1OC(CN2CCOCC2)CN1N=Cc1ccc([N+](=O)[O-])o1` (stereo not drawn) gave PrP 5UTR inh inactive, Sa RN4220 lethal 100, TcdB GH inh inactive, PfHsp40 rescue inactive and Sa ugtP lethal 100.
`CSc1ccc(C=NNc2ccc(S(=O)(=O)Nc3ccccc3C(=O)O)cc2[N+](=O)[O-])cc1` gave PrP 5UTR inh inactive, Sa RN4220 lethal inactive, TcdB GH inh inactive, PfHsp40 rescue inactive and Sa ugtP lethal inactive.
CCOC(=O)C1=C(C)Nc2nnnn2C1c1ccc(OC)c(Br)c1 (stereo not drawn) was read as PrP 5UTR inh inactive, Sa RN4220 lethal inactive, TcdB GH inh 12, PfHsp40 rescue inactive and Sa ugtP lethal inactive.
Screening O=C(O)c1ccc(NC(=O)c2cn(-c3ccccc3)nc2-c2ccccc2)cc1 returned PrP 5UTR inh inactive, Sa RN4220 lethal inactive, TcdB GH inh inactive, PfHsp40 rescue inactive and Sa ugtP lethal inactive.
COc1cc(/C=C/C(=O)OCC(=O)N(C)Cc2ccccc2)ccc1O was read as PrP 5UTR inh inactive, Sa RN4220 lethal inactive, TcdB GH inh 11, PfHsp40 rescue inactive and Sa ugtP lethal inactive.
O=C(Nc1cccnc1Cl)c1ccc(Cl)cc1 was read as PrP 5UTR inh inactive, Sa RN4220 lethal inactive, TcdB GH inh inactive, PfHsp40 rescue inactive and Sa ugtP lethal inactive.
For CCOC(=O)c1cc(OC(=O)c2ccccc2)n(-c2ccccc2)n1 the results were PrP 5UTR inh inactive, Sa RN4220 lethal inactive, PfHsp40 rescue 111.5 and Sa ugtP lethal inactive.
For COc1cc(/C=N/NC(=O)c2cnccn2)cc(OC)c1OC the results were PrP 5UTR inh inactive, TcdB GH inh inactive and PfHsp40 rescue 66.
O=C(Nc1nc2cc3c(cc2s1)OCCO3)c1ccc([N+](=O)[O-])o1 was read as PrP 5UTR inh inactive, Sa RN4220 lethal inactive, TcdB GH inh inactive, PfHsp40 rescue inactive and Sa ugtP lethal 88.
`COc1cccc(OC)c1C(=O)OCC(=O)Nc1cccnc1Cl` gave PrP 5UTR inh inactive, Sa RN4220 lethal inactive, TcdB GH inh inactive, PfHsp40 rescue 57.6 and Sa ugtP lethal inactive.
`CCCCCOc1ccc(OC(=O)c2ccncc2)cc1` gave PrP 5UTR inh inactive, Sa RN4220 lethal inactive, PfHsp40 rescue 74 and Sa ugtP lethal inactive.
